DAT uptake mod = human DAT dopamine uptake with cocaine, either direction | Q01959 | LLC-PK1 hDAT cells, [14C]-dopamine uptake with cocaine IC80; actives deviate in either direction | B-score at 10 µM | 1.3% of 110,000 active | AID 449768;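 active = Z score or B-score, a plate-position-corrected score, falls beyond the plate's 99.7% confidence bounds, in either direction; inactive = both scores lie inside the 99.7% bounds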
PostGolgi ctrl = inhibits growth of the yeast control strain; efflux-deficient yeast background strain, growth absorbance A615, 16 h; inhibition, % at 10 µM; 5% of 98,000 active; AID 738
PLAP act = human PLAP activation; activation fold at 20 µM; 1.2% of 96,000 active; purified PLAP enzyme, luminescent substrate read-out; stronger effect = higher value; P05187; in the data active = activation fold above about 2
PostGolgi yeast = growth inhibition of a yeast mutant, post-Golgi transport screen; 0.9% of 98,000 active; post-Golgi transport phenotypic cell assay; AID 739; inhibition, % at 10 µM;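 also: yeast cells grown in 1536-well plates; yeast grown about 18 h at 30C before absorbance read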
D1 allo mod = allosteric modulators of human D1 dopamine receptor. P21728. HEK293 D1, CRE-luciferase, dopamine EC30 potentiation; actives deviate in either direction. B-score at 10 µM. 5.9% of 58,000 active. AID 641;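 active = luminescence count or its row- and column-corrected plate score outside the 99.7% band of the plate's sample wells, on either side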
Target sequence (P21728 whole entry, looked up): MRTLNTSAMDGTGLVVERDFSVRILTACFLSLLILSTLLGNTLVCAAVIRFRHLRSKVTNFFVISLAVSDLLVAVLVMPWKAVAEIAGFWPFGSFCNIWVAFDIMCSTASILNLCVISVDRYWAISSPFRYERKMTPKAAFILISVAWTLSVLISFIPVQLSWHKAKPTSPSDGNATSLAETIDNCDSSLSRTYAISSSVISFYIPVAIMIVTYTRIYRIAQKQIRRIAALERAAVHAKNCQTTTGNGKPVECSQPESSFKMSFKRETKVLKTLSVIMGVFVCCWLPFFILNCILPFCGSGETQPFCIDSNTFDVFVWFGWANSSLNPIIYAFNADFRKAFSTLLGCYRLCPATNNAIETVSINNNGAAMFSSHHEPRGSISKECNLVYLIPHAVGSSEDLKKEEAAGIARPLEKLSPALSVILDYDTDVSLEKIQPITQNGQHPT
Cav3 T inh = inhibitors of human Cav3.2 T-type calcium channel. O95180. Cav3.2-expressing cells, Fluo-4 calcium fluorescence FDSS; stronger effect = lower value. B-score at 10 µM. 4% of 100,000 active. AID 449739;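 active = single-dose well whose peak fluorescence ratio is a statistical outlier from its plate by either plate-standardised score or position-corrected B-score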
D1 PAM confirm = D1 receptor (human) allosteric modulation, confirmed | 88% of 2,200 active | AID 642 | HEK293 D1 CRE-luciferase, dopamine EC30 potentiation; stronger effect = higher value | luminescence at 10 µM | shares compounds with D1 allo mod;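 active = luminescence in either of two replicates above the same-plate mean plus 3 SD of the low-dose dopamine control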
D1 ag no DA = activates D1 CRE-luciferase signal without dopamine present | shares compounds with D1 allo mod | HEK293 D1 CRE-luciferase, luminescence, no dopamine; stronger effect = higher value | luminescence at 10 µM | 0.8% of 1,900 active | AID 646; in the data active = luminescence above about 3900
Isoprot counter = counter-screen for D1 modulators: isoproterenol response in HEK293 cells; HEK293 D1 CRE-luciferase, isoproterenol EC30 counter-screen; shares compounds with D1 allo mod; calls only at 10 µM; 63% of 2,200 active; AID 647;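 active = luminescence in either replicate above plate mean of wells with a partly effective reference agonist dose plus 3 SD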;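 also: isoproterenol raises cAMP through native beta-adrenoceptor Gs so signal bypasses D1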
Numbers stand for hits; 0 = inactive; - = no result given; + = active, no number. This is a sample that favours compounds with a hit; in the whole collection about 12% have one here. Rule as the data show it, unless noted: active = inhibition above about 30%; inactive = the rest.

SMILES	DAT uptake mod	PostGolgi ctrl	PLAP act	PostGolgi yeast	D1 allo mod	Cav3 T inh	D1 PAM confirm	D1 ag no DA	Isoprot counter
CCN(CC)S(=O)(=O)c1cccc(-c2nnc(SCCOc3ccccc3)o2)c1	0	0	0	0	14	-4.2	0	0	0
Cc1c(NC(=O)CSc2ccccc2C(=O)Nc2cccnc2)c(=O)n(-c2ccccc2)n1C	0	0	0	0	0	-	-	-	-
CCN(c1ccc(NC(=O)COC(=O)CCC(=O)c2ccc(F)cc2)cc1)C(C)C	0	0	0	0	-	0	-	-	-
CCOc1ccccc1-n1c(SCC(=O)Nc2ccc(CC)cc2)nc2n[nH]c(C)c2c1=N	0	0	0	0	2	-	0	0	0
Cc1ccc(NC(=O)CC2SC3=NCCN3C2=O)cc1 (stereo not drawn)	0	0	-	0	5.5	0	0	-	0
CCCCCCC1NC(C(=O)O)CS1 (stereo not drawn)	0	0	0	0	-	0	-	-	-
CCNc1nc(NC(C)(C)C)nc(N(C#N)CC)n1	0	0	0	0	30	0	23548	0	+
CC(C)(C)n1nnnc1CN1C2CCC1CC(NC(=O)Nc1ccccc1)C2 (stereo not drawn)	0	0	-	0	4.8	0	0	-	0
Cc1cc(=O)oc2cc(OC(C)C(=O)Nc3nccs3)ccc12 (stereo not drawn)	0	0	0	0	4.6	0	12128	0	+
NC(=O)Nc1ccc2c(c1)OCCO2	0	0	0	0	-	0	-	-	-
CCCc1nc2sc3c(SCC(=O)NCc4ccco4)ncnc3c2c2c1CCC2	0	0	0	0	5.3	0	8768	0	0
N#Cc1c2n(c3c(=O)n(Cc4ccc(Cl)cc4)cnc13)CCCC2	0	0	0	0	2.64	0	10052	0	+
CCc1ccc(OCC(=O)Nc2cc(S(=O)(=O)CC)ccc2O)cc1	-	0	0	0	-	-	-	-	-
c1coc(-c2nn3c(-c4ccco4)nnc3s2)c1	-	0	0	0	2.8	-	12468	0	+
C/C(N)=C(/C#N)C(=O)CSc1nnc(SCc2ccc(Cl)cc2)s1	0	0	0	0	6.7	0	6760	0	0
Cc1ccccc1Nc1nc(N)nc(CSc2nc3ccccc3c(=O)n2CCCO)n1	2.74	0	0	0	2.96	0	8640	0	+
CCN(CC)c1ccc(NC(=O)c2cccnc2)cc1	0	0	0	0	-	0	-	-	-
COc1ccc(N(CC(=O)N2CC=C(c3ccccc3)CC2)S(=O)(=O)c2c(C)noc2C)cc1	0	0	0	0	0	0	-	-	-
COc1ccc2nc(NC(=S)N(C)C)sc2c1	0	0	0	0	-	0	-	-	-
CCOC(=O)N1CCN(C(=O)C(NC(=O)C2CCC(C)CC2)C(C)C)CC1 (stereo not drawn)	0	0	0	0	0	0	-	-	-
Cc1sc2nc3n(c(=O)c2c1C)CCCCC3	0	-	-	-	-	0	-	-	-
CCCc1cc(=O)[nH]c(SCc2cc(Cl)ccc2OC(F)F)n1	0	0	0	0	-	0	-	-	-
O=C(Nc1cc(Cl)ccc1N1CCOCC1)c1cnccn1	0	0	-	0	3.1	0	7880	0	0
O=C(N1CCCCCC1)N1CCN(S(=O)(=O)c2ccccc2)CC1	0	0	0	0	-	0	-	-	-
N#Cc1nc(-c2ccccc2Cl)oc1NCc1ccco1	0	31	0	0	4.7	0	12632	0	+
SMILES	DAT uptake mod	PostGolgi ctrl	PLAP act	PostGolgi yeast	D1 allo mod	Cav3 T inh	D1 PAM confirm	D1 ag no DA	Isoprot counter
COC(=O)c1ccccc1S(=O)(=O)N(Cc1ccco1)Cc1cc2cc(OC)ccc2[nH]c1=O	0	0	0	0	0	0	-	-	-
O=C(Nc1ccc(Cl)c(C(F)(F)F)c1)[C@@H]1CC=C[C@@H]2CCN(C3CC3)C(=O)[C@@H]21	0	-	-	-	-	0	-	-	-
Cc1ccc(S(=O)(=O)N2CCN(C(=O)COC(=O)c3cc(C)oc3C)CC2)cc1	0	0	0	0	4.32	0	6052	0	0
CCN(CCCNC(=O)CN(C)S(=O)(=O)c1ccc2c(c1)CCC(=O)N2)c1cccc(C)c1	0	0	0	0	0	0	-	-	-
COC(=O)C1CCN(S(=O)(=O)c2c(C)n(C)c(=O)n(C)c2=O)CC1	0	0	0	0	1.43	0	0	0	0
CCOC(=O)c1[nH]cnc1C(=O)Nc1ccccn1	0	0	0	0	4	0	10664	0	0
CCOC(=O)c1oc2ccc(S(=O)(=O)N3CCOCC3)cc2c1C	0	0	0	0	4.3	0	7344	0	0
